Reference: PubChem BioAssay AID588475 (Sanford-Burnham Center for Chemical Genomics, 2011)
In all, about 350,000 compounds went through this assay and about 2,100 (0.6%) were called active.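 How the source made its calls: active means inhibition of the ligand-induced calcium signal above about 50% at the single tested concentration (limit read from the data); inactive means the rest.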 Many of the other results were omitted from the sample, so actives are more common in it than they were.

Assay: antagonists of CRF-BP/CRF-R2 complex, primary screen, cell-based, HEK293, calcium dye fluorescence, uHTS (AID 588475)
Conditions: CRF-induced calcium fluorescence, at 11.8 µM, stronger effect = higher value

inhibition, inactive:
CCN(CC(=O)Nc1cc(Cl)ccc1C)C(=O)CN1C(=O)NC2(CCCC2)C1=O -3.2%
Cc1ccc(S(=O)(=O)NC(=O)c2cccc(C)c2)cc1 -9.88%
CCOC(=O)c1cc2occc2n1CC(=O)NC1CCC(C)CC1 (centres undefined) 4.37%
CC1=C(C(=O)N(C)C)C(c2ccccc2OC(F)F)NC(=O)N1 (centres undefined) -0.09%
COc1cc(CNCc2cccs2)cc(Br)c1OC 4.12%
O=C(NCC(=O)N(CC1CCCO1)C(C(=O)NC1CCCCC1)c1ccccc1)c1ccco1 (centres undefined) 2.38%
Cc1ccc(S(=O)(=O)/N=C(\CN2CCOCC2)N2CCOCC2)cc1 12.5%
O=C(O)C(NS(=O)(=O)c1cccc2nsnc12)c1ccccc1 (centres undefined) 8.07%
COCCN1CCn2c(nc3cc(NS(C)(=O)=O)ccc32)C1 -7.04%
Cc1ccc(S(=O)(=O)N(CC(O)CN2CCCCC2)c2cccc([N+](=O)[O-])c2)cc1 (centres undefined) -12.3%
O=C(Nc1ccc(Br)cc1)c1cc(S(=O)(=O)Nc2ccccn2)ccc1Cl -2.82%
S=C(NCc1cccs1)Nc1ccc(Cl)cc1 8.34%
COc1ccc2[nH]c(=O)c(CN(Cc3cccnc3)S(=O)(=O)c3ccccc3F)cc2c1 -7.64%
CSc1nnc(-c2ccc(C(F)(F)F)cn2)o1 4.97%
CCOC(=O)C(C)N(c1ccccc1Cl)S(C)(=O)=O (centres undefined) -3.83%
O=C(CNCc1ccc(F)cc1)Nc1ccccc1-c1ccccc1 -15%
CN(CC(=O)Nc1cccc(F)c1)C(=O)CC1CCCC1 -9.75%
COc1ccc(OC)c(S(=O)(=O)Nc2c(C)nn(C)c2C)c1 6.33%
O=C(CN(c1cccc(Cl)c1)S(=O)(=O)c1ccccc1)NN=C1CCCC1 -7.21%
CCc1cc(=O)oc2c(C)c(OCC(=O)N3CC[C@@]4(O)CCCC[C@H]4C3)ccc12 -9.77%
O=C(c1ccc(-n2cnnn2)cc1)N1CCN(C(c2ccccc2)c2ccccc2)CC1 14.7%
CCCN(CCc1ccccc1)C1CCc2c(O)cccc2C1 (centres undefined) -13%
O=C(CSc1nnnn1-c1ccc(O)cc1)c1ccc(F)cc1 4.96%
CCCCCCCCCCCC(=O)O 16.1%
Cc1nc(N)c(Br)c(C)c1Br -2.67%
COCc1cc(=O)[nH]c(SC)n1 9.17%
Cn1c(SCC(=O)N2CCCCC2)nc2c(c1=O)SCC2 -10.6%
COC(=O)c1ccccc1NS(=O)(=O)c1ccc2[nH]c(=O)[nH]c2c1 17.7%
Cc1cccc(N2Cc3ccccc3C2=NC(=O)c2ccc(Cl)nc2)c1 -4.54%
CC(C)Oc1ccc(Cc2n[nH]c(=S)n2Cc2ccccc2)cc1Cl 2.65%
CC1C(=O)Nc2ccccc2N1C(=O)c1ccc(F)cc1F (centres undefined) 16%
Cc1ccc(/C=N/NC(=S)NC2CCCCC2)o1 -28.4%
COC(=O)c1ccc(CN2C(=O)NC(c3ccccc3)(c3ccccc3)C2=O)o1 0.1%
CN1CCN(C(=O)c2cnn(-c3ccccc3)c2NC(=O)c2ccc([N+](=O)[O-])cc2)CC1 1.78%
O=C(CCC(=O)c1ccccc1)NCc1cccc(C(F)(F)F)c1 -4.39%
O=C1CCC(CCC(=O)N2CCCC(C(=O)c3ccc(Cl)cc3)C2)=NN1 (centres undefined) -7.3%
CCOC(=O)c1nnn(-c2nonc2-n2cccc2)c1CN1CCC(C(=O)OCC)CC1 17.9%
Cc1oc2c(c1C(=O)N1CCOCC1)C(=O)c1ccccc1C2=O 3.77%
CN1CN(C)c2ccc([N+](=O)[O-])c3cccc1c23 4.39%
NC(N)=N/N=C/c1ccc(OCc2ccc(Cl)cc2Cl)cc1 -68.7%
CCOC(=O)N1CCC(NC(=O)C(NS(=O)(=O)c2ccc3c(c2)CCN3C(=O)CC)C(C)C)CC1 (centres undefined) -2.51%
CC1=C(C(N)=O)C(c2sccc2C)n2nnnc2N1 (centres undefined) -23.7%
O=C(CCS(=O)(=O)c1ccc(Br)cc1)NCCc1ccc(Cl)cc1 -3.71%
Cc1nn(-c2ccccc2)c(Cl)c1/C=N/NC(=O)c1nn(C)cc1[N+](=O)[O-] 15.5%
O=C(COC(=O)c1cncc(Br)c1)Nc1ccc(S(=O)(=O)N2CCOCC2)cc1 5.84%
O=C(NCc1ccncc1)c1cccc(NS(=O)(=O)c2ccc(F)c(F)c2)c1 -1.96%
O=C(CCOc1ccccc1)NCc1ccccc1 2.03%
O=C(CCNC(=O)Cn1ccc2ccccc2c1=O)NCCC1=CCCCC1 -1.26%
O=C(Cc1cccs1)N/N=C/c1ccc(OCc2ccccc2)cc1 -49.7%
O=C(COc1ccc(Cl)cc1)NCCSc1ccccc1 9.25%
C=CCSc1nnc(N2C(=O)C(O)=C(C(=O)c3ccco3)C2c2ccc(F)cc2)s1 (centres undefined) 17.8%
N=C1C(c2nc3ccccc3s2)=C(O)CN1NC(=O)c1ccc([N+](=O)[O-])cc1 18.1%
Cc1ccc(C(=O)Nc2ncccc2C)cc1S(=O)(=O)N1CCOCC1 -0.48%
Cc1ccc(C)c(NC(=O)COC(=O)CSc2ccccc2)c1 6.02%

inhibition, active:
O=[N+]([O-])c1cc(Br)c(O)c(/C=N/Nc2nc3ccccc3s2)c1 67.2%
Cc1nc2c(C(=O)NCc3ccc4c(c3)OCO4)c[nH]n2c(=O)c1Cc1ccccc1F 53.2%
COc1cccc(NC(=O)c2cc(S(=O)(=O)N3CCc4ccccc43)cn2C)c1 82.7%
Cc1cccc(CS(=O)(=O)c2ncc(Cl)c(C(=O)Nc3ccc(F)cc3)n2)c1 52.3%
Cc1cccc(CSc2nc3c(c(=O)n2C)SCC3)c1 59.8%
Cc1cccc(N(C(=O)c2sc(C)nc2C)C(C(=O)NCC2CCCO2)c2ccccc2)c1 (centres undefined) 54.8%
N#C/C(=C(/O)Cc1cccc2ccccc12)c1nc2ccccc2s1 60.4%
Cn1nc(N)c2ncc(C(Cl)(Cl)Cl)nc21 73.4%
O=C1c2ccccc2-c2ncnc3c(N4CCOCC4)cc(N4CCOCC4)c1c23 54%
Cc1nn(-c2ccc([N+](=O)[O-])cc2)c(N)c1-c1ccccc1 51.6%
CCC(C)[C@H](NC(=O)N1CCn2c1nc1ccccc12)C(=O)NCc1ccc(OC)cc1 (some centres undefined) 52.2%
CCOC(=O)C(CC)/C(C)=N\NC(=O)c1cccc(C)c1 (centres undefined) 89%
CCN(CC)C(=O)CSc1ncnc2c1cnn2-c1ccccc1 55.8%
Cc1ccc(C(=O)Nc2nnc(C3=COCCO3)o2)cc1C 51.4%
COC(=O)c1ccc(NC(=O)c2ccccc2NS(=O)(=O)c2ccccc2)cc1 61%
